# Experiments:
# Assay in all cases: PBM binding z-score (relative to random genomic background probes); higher = stronger binding; sequences stand for … in GC…GCGATTGACAGCGTAGAATGAAGG
# [1] = system: PPARg:RXRa DBDmut IVT, anti-RXR (DBD mutation: RXRa K156A/R161A, NR concentration 270 nM, RXRa partner concentration 90 nM)
# Method in brief: (§1)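 Random background probes are the reference for binding z-scores. These scores derive from regression-normalized fluorescence on custom Agilent 4×180K protein-binding microarrays incubated 1 h with ligand-free nuclear receptor dimers. Binding was detected with antibodies against each partner (one per run).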
# [2] = system: PPARg:RXRa IVT, anti-PPARg (NR concentration 270 nM, RXRa partner concentration 90 nM)
# Method in brief: as §1
# [3] = system: PPARg DBDmut:RXRa IVT, anti-PPARg (DBD mutation: PPARg1 K132A/R137A, NR concentration 270 nM, RXRa partner concentration 90 nM)
# Method in brief: as §1
# [4] = system: PPARg DBDmut IVT, anti-PPARg (DBD mutation: PPARg1 K132A/R137A, NR concentration 270 nM)
# Method in brief: as §1
# [5] = system: PPARg homodimer (NR concentration 180 nM)
# Method in brief: as §1
# [6] = system: PXR:RXRa (NR concentration 270 nM, RXRa partner concentration 90 nM)
# Method in brief: as §1
# [7] = system: PXR homodimer (NR concentration 270 nM)
# Method in brief: as §1
# [8] = system: RARa:RXR (NR concentration 270 nM, RXRa partner concentration 90 nM)
# Method in brief: as §1
# [9] = system: RARa homodimer (NR concentration 270 nM)
# Method in brief: as §1
# [10] = system: RARb:RXRa (NR concentration 270 nM, RXRa partner concentration 90 nM)
# Method in brief: as §1
# [11] = system: RARb homodimer (NR concentration 270 nM)
# Method in brief: as §1
# [12] = system: RARg:RXRa (NR concentration 270 nM, RXRa partner concentration 90 nM)
# Method in brief: as §1
# [13] = system: RARg homodimer (NR concentration 270 nM)
# Method in brief: as §1
# [14] = system: RXRa DBDmut IVT, anti-RXR (DBD mutation: RXRa K156A/R161A, NR concentration 90 nM)
# Method in brief: as §1
# [15] = system: RXRa homodimer (NR concentration 180 nM)
# Method in brief: as §1
# [16] = system: THRa:RXRa (NR concentration 90 nM, RXRa partner concentration 90 nM)
# Method in brief: as §1
# [17] = system: THRa homodimer (NR concentration 90 nM)
# Method in brief: as §1
# [18] = system: VDR homodimer (NR concentration 270 nM)
# Method in brief: as §1
Sequence,PBM binding z-score [1],PBM binding z-score [2],PBM binding z-score [3],PBM binding z-score [4],PBM binding z-score [5],PBM binding z-score [6],PBM binding z-score [7],PBM binding z-score [8],PBM binding z-score [9],PBM binding z-score [10],PBM binding z-score [11],PBM binding z-score [12],PBM binding z-score [13],PBM binding z-score [14],PBM binding z-score [15],PBM binding z-score [16],PBM binding z-score [17],PBM binding z-score [18]
TATACAGGGGCAAAGGCCAGAGTACGAATGTCGA,0.641,2.72,1.72,2.01,1.16,0.577,0.087,0.592,0.364,2.1,1.74,1.95,1.85,0.806,1.49,0.569,-0.328,0.679
CGAACTAGGTCATTGACAGGACAGTGCATAGTAA,7.99,8.21,2.11,0.779,1.71,1.76,0.634,2.28,0.279,3.66,2.87,4.65,4.3,2.22,2.43,2.85,0.816,1.86
ACTCGCAGGCCAAGTTTGGGTCACTCAAACAAAG,0.227,0.485,-0.206,-0.189,0.897,0.84,-0.477,1.47,-0.257,1.89,2.5,2.65,1.73,0.0285,0.756,2.72,1.1,0.548
CTCGAACGGTCGTGCTCAGGTGAGTATACCAAAC,0.143,-0.0947,-0.8,-0.726,0.0744,-0.455,-0.32,-0.252,-0.56,0.781,0.628,0.435,0.489,0.177,-0.088,1.4,0.536,-0.528
ACCTACGGGTCAACGAGGTTATAGCACGCGTATA,1.41,2.79,0.196,0.0693,3.53,5.22,3.27,5.3,0.837,4.05,3.18,5.47,4.95,2.06,5.89,3.88,0.718,3.51
CAAACTAGGTCACGAAAGGTAAAAGTCGAATGAC,8.36,9.37,5.06,2.46,2.6,3.12,0.438,3.69,1.43,4.33,3.34,5.16,5.56,2.02,4.2,4.18,1.49,0.85
CCTGCTCGGTCATGGTCAGCTAATCTACAGTATG,0.829,0.464,-0.762,-0.953,-0.491,-0.351,-0.822,-0.293,-0.596,2.46,1.93,1.91,2.66,0.361,0.252,0.067,-0.311,-0.527
TGTAAAAGTTCAAAGGTAACGTAAGTATCCACAC,0.163,2.72,1.6,1.19,2.18,5.02,2.34,5.42,1.74,4.85,3.5,5.35,5.12,4.06,6.28,3.53,0.192,2.83
TCGAGTAGGTGAGGGGCATTCAGAATGGCGTCGA,3.64,3.75,-0.208,0.0293,0.149,0.21,-0.342,-0.0572,-0.832,0.965,0.716,-0.0952,-0.106,0.0823,0.442,0.268,-0.559,-0.687
ATCTCTAGGTAAGACTCAGTTCAGTTAAGAACGC,2.13,1.36,0.719,0.801,1.1,1.11,1.83,0.499,1.6,0.431,0.724,0.306,0.466,0.735,-0.175,1.44,0.728,1.6
GGAACGAGGGCATTCGAGCTGATAGCATGGCGAT,2.71,1.64,-0.32,-0.167,-0.0868,0.26,-0.341,-0.000407,-0.846,1.45,0.164,0.737,1.2,2.72,0.444,0.7,-0.936,1.53
CGTCCAAGGTCAATGCTAGGTCAGTTAAAGCATT,3.07,3.94,0.0858,0.055,4.36,4.89,1.22,5.78,1.02,5.21,5.03,7.56,6.8,3.49,5.03,4.67,2.9,3.2
TGAATGAGGTTAGAAGATCAGGGAACGTTGCAAA,0.481,1.07,0.215,0.423,0.0749,0.145,-0.0637,0.485,0.14,0.954,0.0495,0.98,0.936,-0.437,1.17,1.13,-0.107,-0.169
AGAACGAGGGCACGCTGAGTAGATAGCAGAGTAG,4.04,3.83,1.29,0.195,0.114,0.201,-0.149,0.712,-0.354,2.4,0.843,1.94,2.23,1.58,1.45,1.58,-0.259,0.46
TCTGCTAGGTCAACGATGGTGAGCTAATCTGCTA,4.06,4.11,0.101,-0.356,0.2,0.739,-1.18,1.68,-1.07,3.98,2.8,3.82,4.93,0.81,1.99,2.68,0.17,-0.792

# Reference: the supplement of paper PMC6555819
